Test results as given in the supplement of paper PMC11732987, “Enantioselective OTUD7B fragment discovery through chemoproteomics screening and high-throughput optimisation” (Communications Chemistry, 2025).

Experiments:
Assay in all cases: log2 ratio of Biotin-Ahx-Ub-VS probe labelling (fragment/DMSO); higher = less target engagement (more negative = stronger competition), active = hit call of the paper (q ≤ 0.05, log2 ratio ≤ -1)
Settings in all cases: compound concentration: 200 uM; treatment time: 3 h
USP16 = USP16 (UniProt Q9Y5T5)
Summary of the method: (§1)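 Labelled DUBs were enriched with NeutrAvidin, digested with LysC and trypsin, and run by diaPASEF LC-MS/MS. The labelling used Biotin-Ahx-Ub-VS at 0.5 µM final for 1 h on HEK293T lysate (495 µg per sample) previously treated in triplicate with fragment at 200 µM or vehicle for 3 h. Values are average log2 fragment/vehicle ratios by unpaired t-test on global-median-normalised Spectronaut quantities of proteins with ≥2 unique peptides.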

USP19 = target: T1, USP19 (UniProt O94966)
T1 sequence (whole entry): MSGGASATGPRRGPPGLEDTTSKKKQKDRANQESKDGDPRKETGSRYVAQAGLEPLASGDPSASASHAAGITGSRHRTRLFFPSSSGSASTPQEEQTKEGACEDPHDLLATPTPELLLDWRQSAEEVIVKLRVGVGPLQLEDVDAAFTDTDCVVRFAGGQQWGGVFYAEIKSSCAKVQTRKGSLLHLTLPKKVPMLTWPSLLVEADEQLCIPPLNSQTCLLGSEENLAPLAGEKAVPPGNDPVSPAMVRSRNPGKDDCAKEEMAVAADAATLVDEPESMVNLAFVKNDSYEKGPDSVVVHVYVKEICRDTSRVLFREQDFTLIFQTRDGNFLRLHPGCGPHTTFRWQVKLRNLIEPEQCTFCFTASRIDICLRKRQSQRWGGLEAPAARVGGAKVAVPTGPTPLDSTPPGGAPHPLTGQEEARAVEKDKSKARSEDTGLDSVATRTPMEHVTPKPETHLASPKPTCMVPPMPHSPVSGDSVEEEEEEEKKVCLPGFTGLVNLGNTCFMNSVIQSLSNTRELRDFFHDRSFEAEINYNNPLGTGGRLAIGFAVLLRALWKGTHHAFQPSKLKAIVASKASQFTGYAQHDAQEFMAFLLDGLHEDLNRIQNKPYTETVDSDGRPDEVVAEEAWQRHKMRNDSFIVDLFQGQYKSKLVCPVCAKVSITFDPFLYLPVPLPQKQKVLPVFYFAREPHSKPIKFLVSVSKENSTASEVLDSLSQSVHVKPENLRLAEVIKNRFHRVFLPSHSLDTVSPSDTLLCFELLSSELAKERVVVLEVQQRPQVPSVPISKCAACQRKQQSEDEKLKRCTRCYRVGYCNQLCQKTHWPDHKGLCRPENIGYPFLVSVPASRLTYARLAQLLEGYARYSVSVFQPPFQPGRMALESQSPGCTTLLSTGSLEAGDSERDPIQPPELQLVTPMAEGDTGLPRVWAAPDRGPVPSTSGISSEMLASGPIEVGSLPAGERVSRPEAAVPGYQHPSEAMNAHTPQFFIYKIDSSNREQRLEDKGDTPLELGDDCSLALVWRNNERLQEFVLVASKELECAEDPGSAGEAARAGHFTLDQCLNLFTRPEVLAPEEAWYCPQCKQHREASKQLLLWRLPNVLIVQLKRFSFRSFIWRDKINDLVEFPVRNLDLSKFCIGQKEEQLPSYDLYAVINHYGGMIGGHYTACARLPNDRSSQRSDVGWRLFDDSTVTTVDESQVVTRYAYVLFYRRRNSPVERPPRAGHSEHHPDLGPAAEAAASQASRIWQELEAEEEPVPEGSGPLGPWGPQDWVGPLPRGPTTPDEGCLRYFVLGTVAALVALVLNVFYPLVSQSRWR
Summary of the method: as §1

USP24 = USP24 (UniProt Q9UPU5)
Summary of the method: as §1

USP25 = target: T2, USP25 (UniProt Q9UHP3)
T2 sequence (whole entry): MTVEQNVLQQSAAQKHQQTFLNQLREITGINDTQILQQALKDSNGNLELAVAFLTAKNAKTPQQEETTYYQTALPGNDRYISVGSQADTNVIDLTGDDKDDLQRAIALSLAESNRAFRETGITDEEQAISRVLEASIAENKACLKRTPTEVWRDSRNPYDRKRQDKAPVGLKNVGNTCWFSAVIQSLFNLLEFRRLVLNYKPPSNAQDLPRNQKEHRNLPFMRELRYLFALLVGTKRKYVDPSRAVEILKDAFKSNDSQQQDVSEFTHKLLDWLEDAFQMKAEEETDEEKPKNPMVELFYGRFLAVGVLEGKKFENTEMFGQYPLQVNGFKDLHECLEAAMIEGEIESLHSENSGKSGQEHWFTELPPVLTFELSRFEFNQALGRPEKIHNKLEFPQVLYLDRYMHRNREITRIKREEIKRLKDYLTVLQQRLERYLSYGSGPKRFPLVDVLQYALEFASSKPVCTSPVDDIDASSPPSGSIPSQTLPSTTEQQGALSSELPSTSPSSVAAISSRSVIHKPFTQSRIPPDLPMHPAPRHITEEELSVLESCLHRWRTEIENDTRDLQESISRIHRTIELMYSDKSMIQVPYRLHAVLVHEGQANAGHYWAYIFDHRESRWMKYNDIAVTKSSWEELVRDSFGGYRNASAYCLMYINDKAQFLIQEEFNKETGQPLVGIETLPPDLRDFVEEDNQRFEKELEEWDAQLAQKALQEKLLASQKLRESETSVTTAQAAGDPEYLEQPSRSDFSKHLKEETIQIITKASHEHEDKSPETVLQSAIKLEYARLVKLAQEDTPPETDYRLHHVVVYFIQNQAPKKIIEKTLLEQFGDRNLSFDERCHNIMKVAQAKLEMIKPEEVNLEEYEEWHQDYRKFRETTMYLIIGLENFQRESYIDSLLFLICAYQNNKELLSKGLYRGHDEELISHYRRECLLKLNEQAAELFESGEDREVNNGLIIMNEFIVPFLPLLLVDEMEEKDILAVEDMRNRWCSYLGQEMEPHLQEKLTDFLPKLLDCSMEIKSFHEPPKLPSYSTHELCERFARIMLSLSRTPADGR
Summary of the method: as §1

USP28 = target: T3, USP28 (UniProt Q96RU2)
T3 sequence (whole entry): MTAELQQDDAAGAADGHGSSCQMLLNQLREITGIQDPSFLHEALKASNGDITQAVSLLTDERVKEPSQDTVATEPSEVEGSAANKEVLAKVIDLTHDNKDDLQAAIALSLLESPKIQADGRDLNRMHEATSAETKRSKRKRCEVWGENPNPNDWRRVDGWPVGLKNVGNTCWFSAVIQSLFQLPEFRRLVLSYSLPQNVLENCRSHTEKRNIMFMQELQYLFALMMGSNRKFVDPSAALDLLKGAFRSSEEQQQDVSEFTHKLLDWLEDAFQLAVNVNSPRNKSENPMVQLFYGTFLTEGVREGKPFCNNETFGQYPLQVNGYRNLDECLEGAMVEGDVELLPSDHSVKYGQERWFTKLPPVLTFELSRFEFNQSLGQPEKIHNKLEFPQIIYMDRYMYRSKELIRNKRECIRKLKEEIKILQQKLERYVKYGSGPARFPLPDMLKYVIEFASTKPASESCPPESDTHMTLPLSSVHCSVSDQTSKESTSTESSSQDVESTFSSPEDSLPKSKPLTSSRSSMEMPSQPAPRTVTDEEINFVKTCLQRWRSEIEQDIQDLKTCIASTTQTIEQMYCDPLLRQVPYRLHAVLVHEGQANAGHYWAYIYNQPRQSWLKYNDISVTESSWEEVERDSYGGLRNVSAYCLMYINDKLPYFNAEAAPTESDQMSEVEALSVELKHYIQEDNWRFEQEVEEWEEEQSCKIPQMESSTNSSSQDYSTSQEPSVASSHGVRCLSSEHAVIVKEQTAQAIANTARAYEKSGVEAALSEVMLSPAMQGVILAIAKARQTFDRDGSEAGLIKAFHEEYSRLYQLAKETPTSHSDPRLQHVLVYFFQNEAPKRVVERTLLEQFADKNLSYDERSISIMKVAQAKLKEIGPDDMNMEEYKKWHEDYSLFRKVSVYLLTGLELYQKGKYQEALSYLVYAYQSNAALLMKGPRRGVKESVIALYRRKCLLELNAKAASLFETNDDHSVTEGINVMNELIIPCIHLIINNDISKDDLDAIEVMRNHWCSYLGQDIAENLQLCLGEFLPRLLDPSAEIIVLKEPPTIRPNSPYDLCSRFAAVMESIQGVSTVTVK
Summary of the method: as §1

Measured: log2 ratio of Biotin-Ahx-Ub-VS probe labelling

USP16, sequence (Q9Y5T5 whole entry, looked up, the tested form may be a part): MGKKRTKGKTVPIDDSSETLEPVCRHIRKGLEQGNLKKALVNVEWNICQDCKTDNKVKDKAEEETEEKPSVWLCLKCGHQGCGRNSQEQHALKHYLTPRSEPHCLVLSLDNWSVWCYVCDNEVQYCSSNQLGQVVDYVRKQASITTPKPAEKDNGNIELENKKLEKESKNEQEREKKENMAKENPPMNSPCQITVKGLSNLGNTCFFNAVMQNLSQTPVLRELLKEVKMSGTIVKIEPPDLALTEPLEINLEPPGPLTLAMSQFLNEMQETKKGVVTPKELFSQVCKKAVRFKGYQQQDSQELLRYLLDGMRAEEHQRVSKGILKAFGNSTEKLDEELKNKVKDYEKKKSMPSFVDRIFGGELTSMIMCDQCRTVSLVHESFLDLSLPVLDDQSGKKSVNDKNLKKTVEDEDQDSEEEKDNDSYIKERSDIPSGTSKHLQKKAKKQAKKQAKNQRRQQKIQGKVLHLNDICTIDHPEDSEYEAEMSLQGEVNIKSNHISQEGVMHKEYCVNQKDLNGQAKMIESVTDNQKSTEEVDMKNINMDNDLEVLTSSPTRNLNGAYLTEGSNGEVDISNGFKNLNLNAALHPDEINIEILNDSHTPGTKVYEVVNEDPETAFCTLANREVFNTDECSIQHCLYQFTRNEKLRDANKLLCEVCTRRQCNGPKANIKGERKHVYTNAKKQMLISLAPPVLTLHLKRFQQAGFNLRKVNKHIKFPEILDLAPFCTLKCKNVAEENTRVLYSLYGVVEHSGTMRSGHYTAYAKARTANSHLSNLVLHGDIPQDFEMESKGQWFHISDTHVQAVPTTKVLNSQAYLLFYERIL
USP24, sequence (Q9UPU5 whole entry): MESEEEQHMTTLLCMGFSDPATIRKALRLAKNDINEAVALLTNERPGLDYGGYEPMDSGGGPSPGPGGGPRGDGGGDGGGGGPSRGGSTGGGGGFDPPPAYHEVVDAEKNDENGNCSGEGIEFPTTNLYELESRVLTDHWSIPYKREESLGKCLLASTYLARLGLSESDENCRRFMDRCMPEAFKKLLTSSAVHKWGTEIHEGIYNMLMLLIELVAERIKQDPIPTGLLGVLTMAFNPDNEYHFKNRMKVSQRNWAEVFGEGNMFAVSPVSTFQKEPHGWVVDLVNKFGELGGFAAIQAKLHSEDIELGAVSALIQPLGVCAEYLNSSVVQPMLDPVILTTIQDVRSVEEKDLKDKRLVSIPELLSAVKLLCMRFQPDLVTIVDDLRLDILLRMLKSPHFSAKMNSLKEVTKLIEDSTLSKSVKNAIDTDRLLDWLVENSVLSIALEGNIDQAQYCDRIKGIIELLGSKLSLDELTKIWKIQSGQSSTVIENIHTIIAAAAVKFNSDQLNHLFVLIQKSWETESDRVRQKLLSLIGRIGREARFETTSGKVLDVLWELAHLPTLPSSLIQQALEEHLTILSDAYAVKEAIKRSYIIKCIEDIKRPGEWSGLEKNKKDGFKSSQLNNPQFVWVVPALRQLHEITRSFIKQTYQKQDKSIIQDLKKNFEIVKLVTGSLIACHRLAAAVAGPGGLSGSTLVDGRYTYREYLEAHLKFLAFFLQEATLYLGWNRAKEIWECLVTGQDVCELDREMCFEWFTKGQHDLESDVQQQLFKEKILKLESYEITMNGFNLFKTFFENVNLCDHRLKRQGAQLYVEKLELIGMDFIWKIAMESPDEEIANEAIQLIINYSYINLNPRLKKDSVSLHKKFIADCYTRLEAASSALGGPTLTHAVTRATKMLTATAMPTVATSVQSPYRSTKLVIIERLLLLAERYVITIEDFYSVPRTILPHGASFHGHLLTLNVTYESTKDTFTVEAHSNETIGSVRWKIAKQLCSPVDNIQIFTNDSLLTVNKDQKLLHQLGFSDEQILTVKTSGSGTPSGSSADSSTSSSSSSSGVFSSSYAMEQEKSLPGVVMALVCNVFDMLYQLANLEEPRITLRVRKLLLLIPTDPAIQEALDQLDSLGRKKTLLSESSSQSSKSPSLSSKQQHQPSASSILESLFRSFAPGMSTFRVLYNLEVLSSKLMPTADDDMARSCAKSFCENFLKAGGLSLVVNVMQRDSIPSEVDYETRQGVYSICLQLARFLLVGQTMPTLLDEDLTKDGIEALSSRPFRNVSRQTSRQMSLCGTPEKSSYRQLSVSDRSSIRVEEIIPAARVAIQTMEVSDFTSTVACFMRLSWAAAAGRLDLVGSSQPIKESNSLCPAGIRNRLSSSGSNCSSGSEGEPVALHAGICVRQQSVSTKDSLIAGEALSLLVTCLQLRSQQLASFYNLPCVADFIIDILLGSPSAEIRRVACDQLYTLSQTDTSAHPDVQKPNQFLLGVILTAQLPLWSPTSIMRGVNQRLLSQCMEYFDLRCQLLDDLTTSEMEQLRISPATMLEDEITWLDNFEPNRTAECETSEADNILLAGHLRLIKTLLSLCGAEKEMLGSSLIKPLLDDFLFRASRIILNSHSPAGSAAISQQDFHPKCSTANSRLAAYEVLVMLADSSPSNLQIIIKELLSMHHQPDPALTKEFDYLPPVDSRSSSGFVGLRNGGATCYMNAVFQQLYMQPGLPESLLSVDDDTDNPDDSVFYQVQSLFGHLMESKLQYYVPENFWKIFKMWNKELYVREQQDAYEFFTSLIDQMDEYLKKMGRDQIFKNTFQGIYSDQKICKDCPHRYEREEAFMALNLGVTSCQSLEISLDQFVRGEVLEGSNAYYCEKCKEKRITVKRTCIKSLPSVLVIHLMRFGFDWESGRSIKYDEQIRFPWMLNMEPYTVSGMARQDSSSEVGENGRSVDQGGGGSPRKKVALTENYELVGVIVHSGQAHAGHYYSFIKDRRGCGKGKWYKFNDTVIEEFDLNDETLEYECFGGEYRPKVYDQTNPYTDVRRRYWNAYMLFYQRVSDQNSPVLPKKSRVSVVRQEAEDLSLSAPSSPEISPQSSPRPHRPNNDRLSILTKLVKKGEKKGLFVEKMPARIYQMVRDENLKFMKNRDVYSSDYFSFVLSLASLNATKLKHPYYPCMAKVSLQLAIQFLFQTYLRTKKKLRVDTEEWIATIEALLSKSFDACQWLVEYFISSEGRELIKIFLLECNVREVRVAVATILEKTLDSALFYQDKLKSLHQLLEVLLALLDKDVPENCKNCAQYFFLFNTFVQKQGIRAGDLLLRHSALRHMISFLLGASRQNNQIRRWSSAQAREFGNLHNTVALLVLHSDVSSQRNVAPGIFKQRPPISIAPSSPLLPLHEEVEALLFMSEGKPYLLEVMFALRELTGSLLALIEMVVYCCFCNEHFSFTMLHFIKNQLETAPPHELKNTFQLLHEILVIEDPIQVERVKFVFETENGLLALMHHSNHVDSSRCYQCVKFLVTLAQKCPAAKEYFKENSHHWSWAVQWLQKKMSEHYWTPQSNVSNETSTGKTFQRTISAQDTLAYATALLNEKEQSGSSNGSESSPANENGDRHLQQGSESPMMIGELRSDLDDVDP

COCC1C=CCCN1C(=O)CCl (stereo not given)
inactive: USP16 -0.0544 | USP19 -0.24 | USP24 -0.137 | USP25 -0.32 | USP28 -0.342
